Screening data as filed in PubChem BioAssay.
DAX1 inh-1: DAX1 (NR0B1) inhibitors, primary screen, cell-based, HEK293, Gal4-DAX1, luciferase luminescence | Nuclear receptor subfamily 0 group B member 1 (Homo sapiens), P51843 | HEK293 Gal4-DAX1 luciferase reporter | inhibition, % at 6.75 µM | 0.99% of 340,000 active;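 active means inhibition above the mean over all tested compounds plus 3 SD, cut at about 4.2% in these data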;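 further: 0% = DAX1-transfected cells with DMSO and 100% = empty-vector control cells with DMSO; inhibition shows as a rise in luminescence from relieved DAX1 repression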
Target sequence (P51843 207-470 limits assumed): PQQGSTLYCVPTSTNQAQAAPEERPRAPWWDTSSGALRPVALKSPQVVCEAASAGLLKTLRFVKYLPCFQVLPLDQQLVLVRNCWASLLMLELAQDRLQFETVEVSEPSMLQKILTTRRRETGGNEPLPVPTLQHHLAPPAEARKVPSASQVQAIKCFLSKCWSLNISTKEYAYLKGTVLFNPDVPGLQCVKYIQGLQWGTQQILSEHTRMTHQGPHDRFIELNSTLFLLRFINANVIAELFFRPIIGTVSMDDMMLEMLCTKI
DAX1 inh-2: DAX1 (NR0B1) inhibitors on StAR promoter, primary screen, cell-based, luminescence, SF-1 (NR5A1), full-length DAX-1 | HEK293T StAR-luciferase reporter, SF-1/DAX-1 repression relief | inhibition, % at 6.8 µM | 1.1% of 370,000 active | AID 652010, 2013;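 active means inhibition above the mean over all tested compounds plus 3 SD, cut at about 3.6% in these data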;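 further: 0% = DAX-1 cells with DMSO and 100% = cells lacking DAX-1 with DMSO; higher inhibition means more luminescence from relief of DAX-1 repression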
hgDAF-12 ag: H. glycines DAF-12 receptor agonists, primary screen, cell-based, luminescence, HEK293, GAL4 fusion, UAS-luciferase. HEK293 GAL4-hgDAF12 UAS-luciferase reporter, agonist luminescence; normalized to butyrate control. activation, % at 6.8 µM. 1.8% of 370,000 active. AID 687014, 2013;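 active means activation above a cutoff set at the mean of all screened compounds plus 3 SD, cut at about 10% in these data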;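 further: 0% = DMSO wells and 100% = sodium butyrate wells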
hcDAF12 agonist: H. contortus DAF-12 nuclear receptor activators, primary screen, cell-based, luminescence, HEK293, lit1-tk-luc reporter; 1.4% of 370,000 active; HEK293 hcDAF-12 lit1-tk-luc reporter; 0% DMSO, 100% Δ7-dafachronic acid; activation, % at 6.8 µM;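 active means activation above the mean of all tested compounds plus 3 SD, cut at about 5.5% in these data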;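 further: 100% = response to 3 µM Δ7-dafachronic acid high control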
ssDAF12 agonist: S. stercoralis DAF-12 nuclear receptor activators, primary screen, cell-based, luminescence, HEK293, GRIP1 co-expression, lit1-tk-luc; activation, % at 6.8 µM; HEK293 ssDAF-12/GRIP1 lit1-tk-luc reporter; % of 3 µM dafachronic acid response; 1% of 370,000 active; Nuclear hormone receptor DAF-12 (Strongyloides stercoralis);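 active means activation above the mean over all tested compounds plus 3 SD, cut at about 0.9% in these data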;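 further: 0% = DMSO-only wells and 100% = 3 µM delta7-dafachronic acid wells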
GAA850 FXN act: FXN promoter activators, primary screen, cell-based, luciferase luminescence, HEK293 lucGAA850. HEK293 lucGAA850 FXN promoter luciferase reporter, 24 h; percent of 10 µM SAHA response. activation, % at 6 µM. 0.56% of 360,000 active. AID 540364, 2011;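 active means activation above the average of all compounds screened plus 3 SD, cutoff fixed separately per campaign, cut at about 7.5% in these data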;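 further: 0% = DMSO wells and 100% = 10 µM SAHA wells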
* marks the source's active call; other numbers are inactive results. Compounds with a hit are over-represented: about 4.5% of the library has one in this group of screens.

`Cc1cc(NC(=O)C(C)C)ncc1NC(=O)c1cccc(F)c1` gave DAX1 inh-1 0, DAX1 inh-2 0, hgDAF-12 ag -1, hcDAF12 agonist -1, ssDAF12 agonist -1 and GAA850 FXN act -1.
For O=C(O)c1ccc(/C=N/NC(=O)c2ccc(F)cc2)cc1 the results were DAX1 inh-1 1, DAX1 inh-2 0, hgDAF-12 ag -1, hcDAF12 agonist 1, ssDAF12 agonist -1 and GAA850 FXN act 2.
O=C(Nc1ccc(Cl)cc1)c1ccc(OCC2CCCO2)cc1 (stereo unspecified) was read as DAX1 inh-1 -2, DAX1 inh-2 0, hgDAF-12 ag 13*, hcDAF12 agonist 0, ssDAF12 agonist -1 and GAA850 FXN act 3.
For O=C(Nc1ccc2nsnc2c1)NC1CCCCC1 the results were DAX1 inh-1 3, DAX1 inh-2 2, hgDAF-12 ag 12*, hcDAF12 agonist 3, ssDAF12 agonist 0 and GAA850 FXN act 2.
For O=C1c2ccccc2N[C@@H]2C=CC[C@@H]2N1O the results were DAX1 inh-1 0, DAX1 inh-2 1, hgDAF-12 ag 1, hcDAF12 agonist 0, ssDAF12 agonist -2 and GAA850 FXN act -3.
For COC(=O)c1ccc2c(=O)n(CCCCCC(=O)NC3CCCCC3)c(=O)[nH]c2c1 the results were DAX1 inh-2 2, hgDAF-12 ag 2, hcDAF12 agonist 5.8* and ssDAF12 agonist -1.
CCOC(=O)N1C(=O)C[C@](Sc2ccc(OC)cc2)(C(=O)N2CCN(C(C)=O)CC2)[C@H]1c1ccc(OC)cc1 was read as DAX1 inh-2 -2, hgDAF-12 ag 0, hcDAF12 agonist -1 and ssDAF12 agonist 0.
`COC(=O)[C@]12C[C@H](CC(=O)NCCCCc3ccccc3)C(=O)N(Cc3ccco3)C1=C[C@H](C(C)(C)C)O[C@@H]2C` gave DAX1 inh-2 -1, hgDAF-12 ag -4, hcDAF12 agonist 0 and ssDAF12 agonist -2.
O=C(Cc1c[nH]c2ccccc12)Nc1ccc(Nc2cccnc2)c(-c2cc(F)cc(F)c2)c1 was read as DAX1 inh-2 -2, hgDAF-12 ag -1, hcDAF12 agonist -1 and ssDAF12 agonist -1.
`CC(C)(C)c1ccc2c(c1)OC(C(=O)N/N=C/c1ccc[nH]1)CO2` (stereo unspecified) gave hgDAF-12 ag -7, hcDAF12 agonist -5 and ssDAF12 agonist -2.
Screening C[C@@H]1CN([C@@H](C)CO)C(=O)c2cc(Br)cnc2O[C@H]1CN(C)C(=O)c1cccc(F)c1 returned DAX1 inh-1 1, DAX1 inh-2 0, hgDAF-12 ag 0, hcDAF12 agonist -1, ssDAF12 agonist -1 and GAA850 FXN act 0.
Screening O=C1c2ccccc2C2Cc3nnccc3CN12 (stereo unspecified) returned DAX1 inh-2 1, hgDAF-12 ag 2, hcDAF12 agonist 0 and ssDAF12 agonist -1.
Screening CN[C@H]1C[C@H]2c3[nH]c4c(-c5ccc6c(c5)OCO6)cccc4c3CCN2C(=O)[C@H]1[C@H](C)O returned DAX1 inh-2 0, hgDAF-12 ag 1, hcDAF12 agonist -2 and ssDAF12 agonist 0.
COc1ccc(C=C2NC(=S)NC2=O)cc1 was read as DAX1 inh-1 2, DAX1 inh-2 -1, hgDAF-12 ag -1, hcDAF12 agonist -1, ssDAF12 agonist -1 and GAA850 FXN act 0.
Screening CCCc1cc(=O)n2[nH]c(-c3ccc(C)cc3)cc2n1 returned DAX1 inh-1 2, DAX1 inh-2 4.0*, hgDAF-12 ag 6, hcDAF12 agonist 2, ssDAF12 agonist 0 and GAA850 FXN act 4.
Screening CCc1ccc(Nc2ncc3c(n2)CC(C)CC3=O)cc1 (stereo unspecified) returned DAX1 inh-1 1, DAX1 inh-2 3.8*, hgDAF-12 ag 10, hcDAF12 agonist 1, ssDAF12 agonist 0 and GAA850 FXN act 6.
For Cn1cc([N+](=O)[O-])c(C(=O)NCc2cc3ccccc3[nH]2)n1 the results were DAX1 inh-1 1, DAX1 inh-2 1, hgDAF-12 ag 3, hcDAF12 agonist 3, ssDAF12 agonist 1.8* and GAA850 FXN act 0.
For CCSc1nnc(NC(=O)CC(C)C)s1 the results were DAX1 inh-1 6.4*, DAX1 inh-2 1, hgDAF-12 ag 2, hcDAF12 agonist 1, ssDAF12 agonist -2 and GAA850 FXN act 2.
CC(=O)n1cc(C2C(=O)CC(C)(C)CC2=O)c2ccccc21 was read as DAX1 inh-1 2, DAX1 inh-2 2, hgDAF-12 ag -1, hcDAF12 agonist 6.3*, ssDAF12 agonist 1.4* and GAA850 FXN act 1.
`COCCNC(=O)/C(C#N)=C/c1ccc(OCc2ccc(F)cc2)cc1` gave DAX1 inh-1 0, DAX1 inh-2 -1, hgDAF-12 ag 13*, hcDAF12 agonist 2, ssDAF12 agonist -2 and GAA850 FXN act 3.
Screening Cc1c(Br)c([N+](=O)[O-])nn1CC(=O)Nc1ccc(Cc2ccncc2)cc1 returned DAX1 inh-1 0, DAX1 inh-2 0, hgDAF-12 ag -2, hcDAF12 agonist -3, ssDAF12 agonist -2 and GAA850 FXN act 1.
`O=C1CCC2(CCC(c3ccccc3)CC2)N1CC[C@@H](O)c1ccccc1` (stereo partly specified) gave hgDAF-12 ag 3, hcDAF12 agonist -3 and ssDAF12 agonist -2.
CCCCc1ccc(NC(=O)C(C)CC)cc1 (stereo unspecified) was read as DAX1 inh-1 4.4*, DAX1 inh-2 1, hgDAF-12 ag 5, hcDAF12 agonist 0, ssDAF12 agonist -2 and GAA850 FXN act 3.
For Cc1ccc(NC(=O)c2c(O)c3ccccc3n(C)c2=O)nc1 the results were DAX1 inh-1 1, DAX1 inh-2 0, hgDAF-12 ag 5, hcDAF12 agonist 6.0*, ssDAF12 agonist 0 and GAA850 FXN act 7.
CCOc1cc(N2CCOCC2)c(OCC)cc1NC(=O)c1ccc2ccccc2n1 was read as DAX1 inh-1 0, DAX1 inh-2 2, hgDAF-12 ag 6, hcDAF12 agonist 3, ssDAF12 agonist 0.9* and GAA850 FXN act 3.
`COC(=O)[C@]12C[C@H](CC(=O)N3CCN(C(=O)C4CC4)CC3)C(=O)N(Cc3cccc4ccccc34)C1=C[C@H](COCc1ccccc1)O[C@@H]2C` gave DAX1 inh-2 -1, hgDAF-12 ag -1, hcDAF12 agonist -3 and ssDAF12 agonist -2.
